Sfp PPTase inh: blocks B. subtilis Sfp PPTase activity; Q9F4F7; Biochemical Sfp PPTase activity, qHTS; Potency, µM, hits mostly inhibitors; hit rate 3.5% among 310,000; AID 1490;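 also: the enzyme is Sfp with the accession as filed and its product quenches rhodamine fluorescence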
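Step 1, compound plus 15 nM Sfp-PPTase, 15 min, room temperature. Step 2, add rhodamine-CoA (5 uM) and BHQ-2-YbbR (12.5 uM). Step 3, read 525/598 nm fluorescence at 0 and 30 min.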
Coupling enz: counter-screen for Giardia aldolase inhibitors: coupling enzyme system | coupling enzyme system counterscreen, AmpLite Red fluorescence | activity change, negative = inhibition, % at 58.2 µM, hits read low | hit rate 0.67% among 290,000 | AID 2472; in the data active = activity change below about -30%
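Fluorescence at 525 nm excitation and 598 nm emission measured inhibition of the coupled detection system without aldolase. Compounds (at 57.5 uM final) were preincubated 10 min at room temperature with coupling enzyme reagent before a 20 min substrate/AmpLite Red step.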
Tau fibril ThT: blocks human tau fibril formation measured by thioflavin T | P10636 | recombinant tau K18 P301L, heparin-induced fibrillization, ThT fluorescence | Potency, µM (top dose mostly 57.4 µM), hits mostly inhibitors | hit rate 2.1% among 270,000 | AID 1460; also: nearly all actives have a fitted effect of over 55% in size
Target sequence (P10636 561-689 P618L limits assumed): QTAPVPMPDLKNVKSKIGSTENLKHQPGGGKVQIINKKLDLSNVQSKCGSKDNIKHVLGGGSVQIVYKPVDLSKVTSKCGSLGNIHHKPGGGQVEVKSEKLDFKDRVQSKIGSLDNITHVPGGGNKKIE
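Tau K18 P301L fragment (15 uM unlabeled plus 0.24 uM Alexa 594-labeled) in 100 mM sodium acetate pH 7 with compound, fibrillization induced by 20 uM heparin for 6 hr at 37 C. Thioflavin T (30 uM) added, fluorescence read after 1 hr (ex 450, em 510 nm).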
Tau fibril FP: blocks human tau fibril formation measured by polarization; K18 P301L tau heparin fibrillization, Alexa594 FP, 6 h; Potency, µM (top dose mostly 57.7 µM), actives largely listed as inhibitors; P10636; hit rate 0.39% among 280,000; also: nearly all actives have a fitted effect of over 55% in size
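Human K18 P301L fragment (15 uM unlabeled plus 0.24 uM Alexa 594-labeled) in 100 mM sodium acetate pH 7 with compound, aggregation induced by 20 uM heparin for 6 hr at 37 C. ThT (30 uM) added for 1 hr, then Alexa 594 FP read.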
Tau fluor cs: counter-screen for tau fibril formation inhibitors. AID 1463. Potency, µM (doses to about 57.7 µM). tau K18 P301L (four-repeat tau fragment) Alexa594 fluorescence, heparin fibrillization. hit rate 0.93% among 280,000; also: nearly all actives have a fitted effect of over 55% in size
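Human K18 P301L tau (15 uM unlabeled plus 0.24 uM Alexa 594-labeled, final) in 100 mM sodium acetate pH 7 was mixed with compound and 20 uM heparin and incubated 6 hr at 37 C.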
Numbers stand for hits; . = inactive; ? = inconclusive; / = no result shown; ! = not active in a repeat; [ ] = dose if it differs, or a comment. Shown are actives, neighbours in structure and some others; about 5.2% of the full set was active somewhere. Unless noted, calls follow the shape of the dose curve; as a rule, active = well fitted curve in the direction sought with a large enough effect; inconclusive = small, poorly fitted or top-dose-only effect, or another doubt; inactive = no such curve, though single readings can be large; an effect the other way counts as inactive or inconclusive.

SMILES	Sfp PPTase inh	Coupling enz	Tau fibril ThT	Tau fibril FP	Tau fluor cs
Cc1cc(SCC(=O)c2ccc(O)c(O)c2)n2nc(C)c(-c3ccccc3)c2n1	.	.	?	.	11µM[quencher]
COc1ccc(OC)c2c1C(=O)C(Cl)=C(Cl)C2=O	0.501µM	-44.9	4.47µM	17.8µM	?
COc1ccccc1NC(=O)c1c(NCc2ccc(OC)c(OC)c2OC)sc2c1CCC2	/	/	?	.	.
CC(C)C1NC(=O)[C@H](CCCCN)NC(=O)[C@@H](Cc2c[nH]c3ccccc23)NC(=O)[C@H](Cc2ccc(O)cc2)NC(=O)[C@H](C)N(C)C(=O)[C@H](Cc2ccccc2)NC1=O (stereo partly drawn)	/	/	.	.	.
CC1(OC(=O)c2cccs2)C(=O)C=C2C=C3CCCN3C=C2C1=O (stereo not drawn)	.	.	5µM	?	.[11.6 µM]
CCCC[C@]12Cc3ccccc3C(O1)c1c(cc(-c3ccccc3)oc1=O)O2	.	-31	/	/	/
CN(C)c1ncc2nc(-c3cccc(C#N)c3)c(=O)n(C[C@H]3CCCO3)c2n1	.	.	/	/	/
O=C(NCCc1ccc(Cl)cc1)c1ccc(CS(=O)(=O)Cc2ccccc2F)o1	/	/	.	.	.
CCC/C=C(\CCC)C(NC(=O)OCC(C)C)c1ccccc1 (stereo not drawn)	.	.	.	.	.
O=c1cc(-c2ccc(O)c(O)c2)oc2cc(OC3OC(CO)C(O)C(O)C3O)cc(O)c12 (stereo not drawn)	.	.	?	.	?
CCOC(=O)CSc1nc2ccc(N3CCOCC3)cc2c(=O)n1Cc1ccc2c(c1)OCO2	.	-31	?	.	?
Oc1ccccc1-c1cc(-c2ccccc2Cl)[nH]n1	.	.	.	?	14µM[quencher]
Cc1ccc(C(C2=C(O)CC(C)(C)CC2=O)C2C(=O)CC(C)(C)CC2=O)s1 (stereo not drawn)	35µM	.	.	.	.
Cc1cc(O)ccc1N/C=C1\CCCC1=O	?	-44	28µM	?	.
COC(=O)CCC(=O)OC1(C)C(=O)C2=CN(C3CCCC3)C(c3ccc(OC)cc3)=CC2=C(Br)C1=O (stereo not drawn)	?	-41	16µM	?	.[11.6 µM]
Cc1nn(-c2ccccc2)c(N2CCCC2)c1/C=N/Nc1ccc(S(N)(=O)=O)cc1[N+](=O)[O-]	.	.	5µM	.	14µM[quencher]
Cc1c(N=C/C=C2\N(C)c3ccccc3C2(C)C)c(=O)n(-c2ccccc2)n1C	.	.	?	.	.
CCCCN(C)c1nc2c(S(=O)(=O)c3ccc(CC)cc3)nnn2c2ccc(Cl)cc12	/	/	.	.	.
CCN(CC)C(=S)Sc1c(-c2ccccc2)c2cc(Cl)ccc2[nH]c1=O	16µM	.	.	.	.
O=C(NN1C(=O)C2C(C1=O)C1C=CC2C12CC2)c1cccnc1 (stereo not drawn)	.	.	.	.	.
O=C(Cc1ccc([N+](=O)[O-])cc1)N1CCCCCC1	.	.	.	.	.
NS(=O)(=O)c1ccc(Nc2nc(-c3ccc(F)cc3)cs2)cc1	.	.	?	.	16µM[quencher]
Cc1ccc(-n2cc(CN(C)Cc3ncc[nH]3)c(-c3cccc(C)c3)n2)cc1	56.2µM	.	.	.	.
Fc1ccc(/C=N/n2cnn(Cc3ccccc3Cl)c2=S)cc1	50µM	.	.	.	.
COc1ccc2c(c1)Cc1sc(NC(=O)c3cccc(Cl)c3)nc1-2	/	/	?	.	.
SMILES	Sfp PPTase inh	Coupling enz	Tau fibril ThT	Tau fibril FP	Tau fluor cs
COc1ccc(S(=O)(=O)Nc2ccccc2C(F)(F)F)cc1	.	.	.	.	.
O=C1C(NS(=O)(=O)c2ccc(Br)cc2)=C(N2CCCCC2)C(=O)c2ccccc21	.	.	/	/	/
C=CCn1c(O)c(N=NC(=S)Nc2ccc(OC)c(Cl)c2)c2ccccc21	1.78µM	.	?	.	?
O=C1N=C(N2CCN(Cc3ccccc3)CC2)S/C1=C/c1cccs1	.	.	?	.	.
COc1ccc(Cl)cc1NC(=O)c1nnn(CC(=O)Nc2ccc(OC)c(OC)c2)c1N	.	.	/	/	/
Cc1ccc(/C=C/C(=O)N2CCN(S(=O)(=O)c3c(C)c(C)cc(C)c3C)CC2)o1	14µM	.	?	.	.
CCOC(=O)NC(N(O)c1cccc(Cl)c1)C(Cl)(Cl)Cl (stereo not drawn)	11.2µM	.	?	?	.
CCOc1ccc(C2C(C(=O)Nc3ccc(OC)cc3)=C(C)Nc3nc(SCc4ccc(Cl)cc4)nn32)cc1 (stereo not drawn)	/	/	?	.	.
Brc1csc(/C=N/Nc2nc3ccccc3s2)c1	?	.	?	.	7.94µM[quencher]
Cc1[nH]c2ccccc2c1CCN(Cc1cccnc1)C(=S)Nc1ccc(F)cc1	.	.	.	.	?
Cc1ccnc(NC(=O)c2sc3ccccc3c2Cl)c1	.	.	.	.	.
NC(=O)CC(NSc1ccccc1[N+](=O)[O-])C(=O)O (stereo not drawn)	50µM	.	?	?	.
CCOc1ccc(Br)cc1CNCCSc1nnnn1-c1ccccc1	/	/	.	.	.
CCOC(=O)C1=C(C)N=C2SCCC(=O)N2C1c1ccc(OCc2ccccc2)c(OC)c1 (stereo not drawn)	/	/	?	.	.
CNC(=O)C(Sc1nc(C)nc2c1oc1ccccc12)C(C)=O (stereo not drawn)	50.1µM	.	.	.	.
COc1ccc(C2=CC3=C(Br)C(=O)C(C)(OC(=O)c4ccco4)C(=O)C3=CO2)cc1 (stereo not drawn)	?	.	16µM	?	?
NC(N)=NS(=O)(=O)c1ccc(NC(=S)NC(=O)c2ccccc2)cc1	50µM	.	/	.	.
COc1cccc(CNC(=O)C2Cc3cc(S(=O)(=O)N4CCCCCC4)ccc3N2C(C)=O)c1 (stereo not drawn)	/	/	.	.	.
C=CCc1ccccc1OCc1nc2ccccc2n1CC	/	/	?	.	.
CCOC(=O)/C(=N/Nc1ccccc1)c1csc(Nc2ccccc2)n1	.	.	?	?	7.08µM[quencher]
COc1ccccc1-n1nnnc1SCC(=O)Nc1ccc(C)c(N)c1	79µM	.	/	/	/
CCOc1ccccc1NC(=O)Cn1c(=O)sc2ccccc21	.	.	.	.	.
O=C(Nc1cccs1)Nc1c(F)c(F)cc(F)c1F	45µM	.	?	.	.
Cn1cccc1-c1nc2ccc(NC(=O)c3ccccc3)cc2[nH]1	.	.	?	.	?
C(=N\Nc1nc2ccccc2s1)/c1ccccn1	.	.	?	.	.
SMILES	Sfp PPTase inh	Coupling enz	Tau fibril ThT	Tau fibril FP	Tau fluor cs
CCOCC(=O)Nc1nnc(COCC)s1	.	.	.	.	.
Cc1c(C)n(Cc2ccccc2)c2ncnc(NN)c12	56µM	.	/	/	/
CCOc1cc(/C=C2\C(=O)N(Cc3ccc(C)cc3)C(C)=C2C(=O)OC)ccc1O	18µM	.	25µM	?	?
COc1ccc(-c2nc(=S)[nH][nH]2)cc1OC	56.2µM	.	.	.	.
CCCN(CCC)CCCNC(=O)C1CCN(c2nc3ccc(CC)cc3s2)CC1	/	/	.	.	.
CCc1nc(N)c(C#N)c(-c2ccco2)c1C	.	.	.	.	.
Cc1ccc2cc(CN(C(=O)c3ccco3)c3cccc(C)c3C)c(=O)[nH]c2c1	32µM	.	.	.	.
COc1ccc(-c2noc(-c3nnn(-c4cc(C)ccc4C)c3N)n2)cc1	/	/	.	?	.
Cc1ccc(C2=N/C(=C\c3cccs3)C(=O)N2Nc2ccccc2)cc1	.	.	?	.	?
COc1ccc(NC(=O)CCC(=O)c2cccs2)cc1Cl	.	.	/	/	/
Cc1[nH]nc(-c2ccc(O)cc2O)c1-c1ccc(Cl)cc1	.	/	.	?	22µM[quencher]
CN1CCN(C2=C(Cl)C(=O)N(c3ccc(Cl)cc3)C2=O)CC1	.	.	25.1µM	?	?
Cc1ccc2c(c1)Cc1c(nc(-c3ccc(Cl)cc3)nc1SCC(=O)N1CCCCC1)O2	/	/	.	.	.
